Screens: PubChem, Broad Institute
PAX8 inh HTS – inhibitors of PAX8-driven TPO luciferase reporter, primary screen, RMG-I cells, single concentration. hit rate 1.2% among 360,000. AID 652154, 2013. inhibition, % at 12.6 µM. SteadyGlo, 24 h;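 active = mean replicate inhibition at least 60% with every replicate also reaching 60%; inconclusive = only one of the two criteria is met; inactive = mean below 60% and not all replicates reaching 60%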;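 also: luciferase light reporting Pax8 driven TPO promoter activity; plate controls were median of neutral control wells for no effect and mitoxantrone controls for full effect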
Shn3 3UTR inh – reduction of Shn3 3'UTR firefly luciferase signal, primary screen, Schnurri-3 inhibitor project, cell-based, Clone20 osteoblasts, set 2; hit rate 0.52% among 360,000; Clone20 osteoblast Shn3 3'UTR firefly luciferase, 24 h; inhibition, % at 12.5 µM;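 active = mean inhibition of at least 75% with every replicate also reaching 75%; inconclusive = mean inhibition at least 75% but some replicate below; inactive = mean inhibition below 75%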;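 also: 0% = median of neutral control wells and 100% = pilot-screen positive control compound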
NSD2 inh – NSD2 histone methyltransferase inhibitors, primary screen, biochemical, AlphaScreen, single concentration, set 2. NSD2 peptide methylation, 120 min. hit rate 0.54% among 310,000. Histone-lysine N-methyltransferase NSD2 (Homo sapiens), O96028. inhibition, % at 12.5 µM; in the data active = inhibition above about 50%
Target sequence (O96028 whole entry, looked up): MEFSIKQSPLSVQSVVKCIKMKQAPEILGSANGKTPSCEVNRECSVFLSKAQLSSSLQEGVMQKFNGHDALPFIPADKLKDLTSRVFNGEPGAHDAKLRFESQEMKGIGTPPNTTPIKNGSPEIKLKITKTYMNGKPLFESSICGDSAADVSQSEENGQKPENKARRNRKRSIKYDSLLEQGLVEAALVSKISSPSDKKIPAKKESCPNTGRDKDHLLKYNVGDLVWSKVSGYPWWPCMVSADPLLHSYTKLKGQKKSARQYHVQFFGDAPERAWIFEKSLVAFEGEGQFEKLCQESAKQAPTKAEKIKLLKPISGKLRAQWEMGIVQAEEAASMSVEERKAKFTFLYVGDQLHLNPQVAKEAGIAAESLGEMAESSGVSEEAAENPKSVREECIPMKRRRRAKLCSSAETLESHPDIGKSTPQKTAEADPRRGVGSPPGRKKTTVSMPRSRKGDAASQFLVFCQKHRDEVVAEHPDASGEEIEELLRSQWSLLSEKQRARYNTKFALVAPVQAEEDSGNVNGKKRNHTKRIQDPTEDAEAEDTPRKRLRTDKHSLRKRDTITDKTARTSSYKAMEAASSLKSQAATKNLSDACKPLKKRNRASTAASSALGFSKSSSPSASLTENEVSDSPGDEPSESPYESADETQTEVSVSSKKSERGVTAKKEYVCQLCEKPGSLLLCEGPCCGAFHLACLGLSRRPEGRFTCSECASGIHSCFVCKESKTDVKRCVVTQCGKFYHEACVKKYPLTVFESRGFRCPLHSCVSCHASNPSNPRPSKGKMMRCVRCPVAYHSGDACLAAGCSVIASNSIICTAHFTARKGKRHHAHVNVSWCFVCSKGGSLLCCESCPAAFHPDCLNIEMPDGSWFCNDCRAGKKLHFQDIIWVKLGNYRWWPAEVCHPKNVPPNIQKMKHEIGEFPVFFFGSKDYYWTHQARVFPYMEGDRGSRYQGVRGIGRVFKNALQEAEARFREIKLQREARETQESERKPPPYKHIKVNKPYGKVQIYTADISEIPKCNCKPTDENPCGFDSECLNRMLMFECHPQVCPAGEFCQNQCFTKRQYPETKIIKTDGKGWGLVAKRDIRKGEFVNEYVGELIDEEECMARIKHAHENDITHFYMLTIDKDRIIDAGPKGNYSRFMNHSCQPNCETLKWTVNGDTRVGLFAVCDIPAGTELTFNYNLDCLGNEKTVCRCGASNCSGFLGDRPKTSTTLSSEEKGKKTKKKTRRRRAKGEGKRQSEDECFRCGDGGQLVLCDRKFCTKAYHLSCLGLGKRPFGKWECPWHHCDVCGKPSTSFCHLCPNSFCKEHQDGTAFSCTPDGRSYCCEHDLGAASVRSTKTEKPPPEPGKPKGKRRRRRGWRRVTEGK
HIV Env fusion – inhibitors of HIV-1 Env-driven cell-cell fusion, primary screen, HeLa-JRFL effector, CEM21 target cells, luciferase. hit rate 1.1% among 360,000. inhibition, % at 12.3 µM. AID 651610, 2012;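 active = mean replicate inhibition score of at least 50 and every replicate individually at or above 50; inconclusive = only one of the two criteria met; inactive = mean below 50 and not all replicates reaching 50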;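 also: 0% = plate neutral controls and 100% = maraviroc near 300 nM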
N-glyco inh – increase of ERlucT glycosylation luciferase signal, primary screen, N-linked glycosylation inhibitor project, D54 ERlucT cells, luminescence, set 2 | D54 ERlucT glycosylation luciferase reporter, 24 h; percent of 100 nM tunicamycin response | reporter increase, % at 12.5 µM | hit rate 0.23% among 360,000 | AID 588692, 2011;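 active = mean luciferase reporter signal, scaled so untreated is 0 and the glycosylation-blocking control 100, at or above a set limit in every replicate; inconclusive = mean reaches the limit but not every replicate does; inactive = mean below the limit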;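 also: luciferase carries N-glycosylation sites so blocking glycosylation raises the light; 0% = median of neutral control wells and 100% = median of 100 nM tunicamycin wells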
LMP1 NFkB inh – EBV LMP1-driven NF-kappaB luciferase reporter inhibitors, primary screen, cell-based, luminescence, single point; LMP1-induced NF-kappaB luciferase reporter cells; inhibition, % at 12.5 µM; hit rate 0.69% among 350,000; AID 504558, 2011; in the data active = inhibition above about 41%; inconclusive = no clear call, values can overlap the other calls;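 also: 0% = neutral control wells and 100% = reference inhibitor control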
* hit, by the source's call; ? = inconclusive; . = no result shown; ! = a repeat was not active; [ ] = another dose, or the depositor's remark. Only some compounds are listed: those with a hit (about 2.8% of all), similar ones and a draw of the others.

SMILES	PAX8 inh HTS	Shn3 3UTR inh	NSD2 inh	HIV Env fusion	N-glyco inh	LMP1 NFkB inh
Cc1sc2nc(C3CC3)nc(SCC(=O)N3CCCc4ccccc43)c2c1C	-12	.	-1	2	.	.
N#CC(C#N)=C1C=CC=CN1/C(=C\c1ccco1)C(=O)c1ccc(Cl)cc1	.	97*	2	-323	-19	-30
CCC(=O)N(C)C[C@@H]1[C@H](c2ccc(-c3cccnc3)cc2)[C@H](CO)N1C(C)=O	11	.	.	.	.	.
COc1ccc(NC(=O)N(C)C[C@@H]2Oc3ccc(NC(=O)NC4CCCCC4)cc3C(=O)N([C@@H](C)CO)C[C@H]2C)cc1	-18	.	.	1[16.7 µM]	.	.
C[C@H]1CCCCO[C@H](CN(C)Cc2ccc(Cl)c(Cl)c2)[C@@H](C)CN([C@@H](C)CO)C(=O)c2cc(NC(=O)Nc3ccc(C(F)(F)F)cc3)ccc2O1	78*	.	.	15[16.7 µM]	.	.
COc1ccc(NC(=O)Nc2ccc3c(c2)C(=O)N([C@H](C)CO)C[C@@H](C)[C@H](CN(C)Cc2ccc(C(F)(F)F)cc2)OCCCC[C@@H](C)O3)cc1	51	.	.	68*[16.7 µM]	.	.
Cc1ccc(C)c(S(=O)(=O)N2CCN(C(=O)c3ccc(C)s3)CC2)c1	5	4	0	-6	-1	45*
CC(C)NC(=O)N(C)C[C@H]1Oc2ncc(C#Cc3ccccc3F)cc2C(=O)N([C@@H](C)CO)C[C@H]1C	.	.	.	6[16.7 µM]	.	.
CCOc1ccccc1N(CC(=O)Nc1ccc(OC)c(OC)c1)S(=O)(=O)c1ccccc1	27	0	1	14	-1	4
CC(=O)N1[C@@H](CO)[C@@H](c2ccccc2)C12CN(C(=O)Nc1ccccc1F)C2	-2	.	.	.	.	.
CC(C)(C)n1nc2c(c1NC(=O)Cc1ccc(F)cc1)CS(=O)(=O)C2	-4	-13	3	1	0	-4
O=C1C(Cl)=C(NC(=O)c2ccccc2)C(=O)C(Cl)=C1NC(=O)c1ccccc1	80*	16	4	-14	-2	-1
O=C1Nc2ccccc2C1Cc1ccccc1 (stereo not given)	-4	12	-2	1	0	1
O=C(CCc1ccc(S(=O)(=O)NCc2ccccc2)cc1)NCc1cccnc1	127*	18	-2	.	1	1
C[C@@H]1CN([C@@H](C)CO)S(=O)(=O)c2ccc(-c3ccccc3)cc2O[C@H]1CN(C)Cc1ccccc1	.	.	.	55*[16.7 µM]	.	.
CO[C@H]1CN(C)C(=O)c2cc(NC(=O)C3CC3)ccc2OC[C@H](C)N(C(C)=O)C[C@@H]1C	4	.	.	.	.	.
CC1CCN(S(=O)(=O)c2ccc(NC(=O)Cc3ccc(S(=O)(=O)N4CCOCC4)s3)cc2)CC1	51	57	-5	61*	-5	0
O=S(=O)(c1ccc(Br)cc1)N1CCN(c2cc(-c3ccccc3)nc3ncnn23)CC1	.	50	-1	.	0	11
CN(C)CCCN(C(=O)c1cc2cc([N+](=O)[O-])ccc2s1)c1nc2cc3c(cc2s1)OCCO3	.	66	.	87*	-7	-81
CCOc1ccccc1C=C1SC(=S)NC1=O	-19	-15	11	78*	2	-5
C[C@H]1CN([C@@H](C)CO)C(=O)Cc2cc(NC(=O)Nc3cccc4ccccc34)ccc2O[C@H]1CN(C)S(=O)(=O)c1ccccc1	37	.	.	71*[16.7 µM]	.	.
CC1=CC(C)[C@H](/C=N/n2c(=O)[nH]c3c([nH]c4ccc(Br)cc43)c2=O)C(C)C1 (stereo not given in full)	7	6	1	18	37*	-81
Cc1ccccc1-c1ccc([C@@H]2[C@H](CO)N3CCCCN(C(=O)NC4CCCC4)C[C@@H]23)cc1	2	.	.	.	.	.
CCCCOC(=O)NC1CCc2cc(OC)c(OC)c(OC)c2-c2ccc(SC)c(=O)cc21 (stereo not given)	79*	-1	8	-24	1	0
NC(=O)[C@@H]1[C@H]2C(=O)O[C@H](c3ccccc3)[C@H](c3ccccc3)N2[C@H](c2ccccc2OCCO)[C@@]12C(=O)Nc1ccccc12	84*	.	.	-19[16.7 µM]	.	.
SMILES	PAX8 inh HTS	Shn3 3UTR inh	NSD2 inh	HIV Env fusion	N-glyco inh	LMP1 NFkB inh
COc1ccc(CCNc2ncnc3sccc23)cc1OC	77*	91*	-2	13	0	9
Cc1ccc(S(=O)(=O)N(CC(=O)NCCC2=CCCCC2)Cc2ccccc2F)cc1	.	21	0	.	-4	-6
C[C@]12c3[nH]c4ccccc4c3CCN1C(=O)C(CC(=O)NCCc1ccccn1)C[C@@H]2C(=O)N1CCCCC1 (stereo not given in full)	6	-21	.	-5	1	5
O=C(CSc1nnc2n1CCCCC2)NCc1ccccc1	20	-42	.	58*	1	-2
Cc1c(C(=O)Nc2ccc3oc(-c4cccnc4)nc3c2)oc2ccccc12	35	19	-4	-42	30*	13
C[C@H]1CN([C@@H](C)CO)C(=O)Cc2cc(NC(=O)Nc3ccc(F)cc3)ccc2O[C@@H]1CN(C)Cc1ccc(C(F)(F)F)cc1	.	.	.	32[16.7 µM]	.	.
Cc1ccc(CSC(Nc2ccc(F)cc2)=C(C#N)C#N)cc1	?	23	-3	68*	-3	14
COc1ccccc1CNC(=O)CCc1cn(C)c2ccccc12	12	12	-1	-7	0	74*
COc1ccccc1C#Cc1cnc2c(c1)C(=O)N([C@@H](C)CO)C[C@H](C)[C@H](CN(C)C(C)=O)O2	.	.	.	7[16.7 µM]	.	.
O=C(CSc1nc2ccccc2c(=O)n1Cc1ccc(F)cc1)NCc1cccs1	0	10	0	62*	0	-6
Cc1[nH]c2ccccc2c(=O)c1C(=O)/C=C/c1ccccc1	103*	50	7	-12	-18	24
CNc1ccc(Br)cc(C(=O)/C=C/c2ccc3c(c2)OCO3)c1=O	.	-21	15	.	17	-1
CC1CCCN(C(=O)C(C)Sc2nc(-c3ccccc3)cc(C(F)(F)F)n2)C1 (stereo not given)	.	64	0	57*	-4	-5
C[C@@H]1CN([C@H](C)CO)C(=O)c2cc(NC(=O)Nc3ccccc3)ccc2O[C@@H](C)CCCCO[C@@H]1CN(C)CC1CCCCC1	97*	.	.	-10[16.7 µM]	.	.
C[C@@H]1CCCCO[C@@H](CN(C)S(=O)(=O)c2cccs2)[C@H](C)CN([C@H](C)CO)C(=O)c2cc(NC(=O)Nc3ccc(C(F)(F)F)cc3)ccc2O1	80*	.	.	12[16.7 µM]	.	.
C[C@H](CO)N1C[C@H](C)[C@@H](CN(C)S(=O)(=O)c2ccc(F)cc2)Oc2ccc(NC(=O)Cn3cnnn3)cc2C1=O	.	.	.	-17[16.7 µM]	.	.
O=C(N/N=C\c1cc(Cl)ccc1O)c1ccc(S(=O)(=O)N2CCCCC2)cc1	43	91*	9	-15	-8	23
Cn1c(=O)[nH]c(=O)c2c1nc([N+](=O)[O-])n2Cc1ccccc1	101*	98*	-1	-247	-15	95*
CN1C(C(=O)NCc2cccs2)=CC(c2ccc(F)cc2)=NS1(=O)=O	-21	19	2	71*	0	2
